Holding throughout (assay): PBM binding z-score (relative to random genomic background probes); higher = stronger binding; sequences stand for … in GC…GCGATTGACAGCGTAGAATGAAGG
In test [1] the test system is PPARg:RXRa DBDmut IVT, anti-RXR (DBD mutation: RXRa K156A/R161A, NR concentration 270 nM, RXRa partner concentration 90 nM). The essentials: (§1)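 Ligand-free nuclear receptor dimers were bound for 1 h to custom Agilent 4×180K protein-binding microarrays. Detection used antibodies against each partner (one per run). Binding z-scores rest on regression-normalized fluorescence, with random background probes as the reference.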

The subject of test [2] is PPARg:RXRa IVT, anti-PPARg (NR concentration 270 nM, RXRa partner concentration 90 nM). The essentials: as §1
The test system of test [3] is PPARg DBDmut:RXRa IVT, anti-PPARg (DBD mutation: PPARg1 K132A/R137A, NR concentration 270 nM, RXRa partner concentration 90 nM). Summed up:
as §1

Test [4] deals with PPARg DBDmut IVT, anti-PPARg (DBD mutation: PPARg1 K132A/R137A, NR concentration 270 nM). Summed up:
as §1

The subject of test [5] is PPARg homodimer (NR concentration 180 nM). The essentials:
as §1

The test system of test [6] is PXR homodimer (NR concentration 270 nM). Summed up:
as §1

In test [7] the test system is RARa:RXR (NR concentration 270 nM, RXRa partner concentration 90 nM). The essentials: as §1
In test [8] the test system is RARa homodimer (NR concentration 270 nM). The essentials: as §1
Test [9] relates to RARb:RXRa (NR concentration 270 nM, RXRa partner concentration 90 nM). The essentials:
as §1

For test [10], the system named is RARb homodimer (NR concentration 270 nM). Summed up:
as §1

For test [11], the system named is RARg:RXRa (NR concentration 270 nM, RXRa partner concentration 90 nM). The essentials: as §1
Test [12] deals with RARg homodimer (NR concentration 270 nM). The essentials:
as §1

Test [13] has as its system RXRa DBDmut IVT, anti-RXR (DBD mutation: RXRa K156A/R161A, NR concentration 90 nM). Summed up:
as §1

Test [14] deals with RXRa homodimer (NR concentration 180 nM). The essentials:
as §1

Test [15] has as its system THRa:RXRa (NR concentration 90 nM, RXRa partner concentration 90 nM). Summed up: as §1
Test [16] relates to THRa homodimer (NR concentration 90 nM). The essentials: as §1
Test [17] deals with VDR:RXRa (NR concentration 270 nM, RXRa partner concentration 90 nM). The essentials:
as §1

Test [18] has as its system VDR homodimer (NR concentration 270 nM). Summed up:
as §1

In test [19] the test system is PXR:RXRa (NR concentration 270 nM, RXRa partner concentration 90 nM). The essentials: as §1

Drawing on the supplement of paper PMC6555819, this text covers PBM binding z-score for eight sequences.

As to CTCGAAAGGTCGTCCTCAGGTGAGTATACCAAAC, the PBM binding z-score in test [1] was 0.175; in test [2], 1.77; in test [3] it was 0.216; in [4], -0.144; in test [5], 1.94; in test [6] it was 0.134. The PBM binding z-score in test [7] was 4.1; in [8] it was -0.0286; in test [9] it was 3.8; in test [10], 3; in [11] it was 5.29; in [12] it was 4.2. Further, the PBM binding z-score in test [13] worked out at 2.35; in [14] it was 4.82; in test [15], 4.13; in test [16], 1.94; in test [17] it was 3.41; in test [18] it was 1.84.
As to GCTAGTAGGTCAGTAAAAGGTCACACACCGGTCG, the PBM binding z-score in test [1] stood at 7.2; in test [2] it was 7.29; in test [3], 3.2; in [4], 3.78; in test [5] it was 6.95; in [19] it was 5.97. Besides, the PBM binding z-score in test [6] was determined as 1.43; in test [8], 2.9; in test [9], 5.4; in test [10], 6.06; in test [12], 7.14; in test [13] it was 0.784. Moreover, the PBM binding z-score in [14] came out at 6.4; in test [15], 4.27; in [16] it was 1.97; in [18] it was 2.37.
As to AATACAGGGTCACTAGGCCAGAGTGGGTACGAAT, the PBM binding z-score was found to be 3.88 in [1]; 5.89 in test [2]; 2.29 in test [3]; 2.32 in test [4]; 2.94 in test [5]; 0.0148 in [6]. The PBM binding z-score came to 4.01 in test [7]; 0.459 in test [8]; 4.03 in test [9]; 3.17 in test [10]; 5.09 in test [11]; 4.79 in test [12]. The PBM binding z-score was found to be 2.59 in test [13]; 5.4 in test [14]; 3.29 in [15]; 1.4 in [16]; 3.97 in test [17]; 3.06 in test [18].
As to ATCGAAAGGTCGAAGGTGACTATACCCACCCGAA, the PBM binding z-score came to 0.283 in test [1]; 2.43 in test [2]; 0.926 in test [3]; 0.616 in test [4]; 2.37 in test [5]; 0.106 in test [6]. Further, the PBM binding z-score in test [7] turned out to be 4.31; in [8], 0.973; in test [9] it was 3.79; in [10], 2.48; in [11], 4.16; in test [12] it was 3.63. Also, the PBM binding z-score in test [13] amounted to 1.17; in test [14], 4.99; in test [15], 2.33; in [16], 0.209; in [18], 0.592.
Regarding CCTTACGGGTCACGGGGTTATAGCACGACGAGCG, the PBM binding z-score in [1] is 3.39; in test [2] it was 5.93; in test [3], 4.69; in test [4], 3.61; in [5], 8.52; in test [19], 5.66. For the same sequence, the PBM binding z-score in test [6] is 0.491; in test [8] it was 2.14; in test [9], 4.72; in test [10], 3.7; in test [11], 6.74; in test [12], 5.54. Besides, the PBM binding z-score in test [13] is 1.77; in [15], 4; in test [16], 0.91; in [18], 2.44.
AGTGAAAGTTCAGGACGAGGTAACGTAAAGCACG: the PBM binding z-score is -0.565 in test [1]; 1.36 in test [2]; 0.759 in test [3]; 0.589 in test [4]; 1.57 in test [5]; 1.41 in test [6]. Also, the PBM binding z-score in test [7] stood at 2.9; in test [8], 0.544; in [9], 4.14; in [10] it was 3.13; in test [11], 4.55; in [12], 4.38. Moreover, the PBM binding z-score in [13] stood at 2.84; in [14], 2.54; in test [15], 3.93; in [16], 1.95; in [17], 2.81; in [18], 2.34.
Turning to TATACAGGGTCAAAGGGCAGAGTACGAATGTCGA, the PBM binding z-score in test [1] was 2.92; in [2] it was 5.52; in test [3], 3.49; in test [4] it was 2.57; in test [5], 2.97; in [19] it was 5.21. Moreover, the PBM binding z-score came to 1.62 in [6]; 1.6 in test [8]; 4.84 in [9]; 4.22 in test [10]; 6.33 in test [11]; 5.48 in test [12]. Moreover, the PBM binding z-score came to 3.14 in [13], 3.98 in [15], 1.48 in test [16] and 3.82 in [18].
Consider CTCGAAAGGTCGTGCTCAGGTGAGTATGCCAAAC, for which the PBM binding z-score in [1] turned out to be 1.24; in test [2] it was 1.96; in test [3], 0.261; in test [4], 0.173; in test [5], 1.39; in test [6] it was 0.126. In addition, the PBM binding z-score was 4.18 in test [7]; 0.00788 in [8]; 3.83 in [9]; 2.94 in test [10]; 5.26 in test [11]; 3.88 in test [12]. Moreover, the PBM binding z-score in test [13] was 2.18; in test [14], 4.88; in [15], 4.11; in [16], 0.926; in test [17] it was 3.25; in test [18], 0.764.
